Cruzain inh Det = blocks cruzain activity in presence of Triton detergent. 200,000 compounds, 0.43% hits. purified cruzain, Z-FR-AMC fluorescence, 0.01% Triton. P25779. Potency, µM, inactives show max response, negative = inhibition, most hits filed as inhibitors. AID 1478;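 note: plate controls were neutral wells for no effect and buffer without enzyme for full effect; nearly all actives have a fitted effect of over 40% in size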
Target sequence (P25779 123-467 limits assumed): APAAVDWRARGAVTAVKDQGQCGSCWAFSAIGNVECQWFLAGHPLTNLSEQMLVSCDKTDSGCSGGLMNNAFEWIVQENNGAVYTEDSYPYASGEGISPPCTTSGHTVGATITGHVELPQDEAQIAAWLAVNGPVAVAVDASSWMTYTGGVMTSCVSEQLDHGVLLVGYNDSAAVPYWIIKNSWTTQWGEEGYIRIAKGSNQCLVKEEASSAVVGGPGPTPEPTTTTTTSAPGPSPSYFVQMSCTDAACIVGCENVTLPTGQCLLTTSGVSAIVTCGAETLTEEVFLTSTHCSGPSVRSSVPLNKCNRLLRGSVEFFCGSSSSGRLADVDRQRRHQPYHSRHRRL
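Cysteine protease activity tested under reducing, mildly acidic conditions (100 mM sodium acetate pH 5.5, 5 mM DTT) plus 0.01% Triton X-100. Cruzain 1.5 nM; substrate Z-FR-AMC 2 uM; 15 min compound preincubation at room temperature.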
Cruzain inh noDet = inhibitors of Trypanosoma cruzi cruzain without detergent; P25779; purified cruzain, Z-FR-AMC fluorescence, no detergent; Potency, µM, for the others: max response, negative = inhibition, hits mostly inhibitors; 200,000 compounds, 2.3% hits; AID 1476;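 note: plate controls were enzyme without inhibitor for no effect and buffer without enzyme for full effect; nearly all actives have a fitted effect of over 40% in size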
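Detergent-free condition (0.00005% Triton X-100) in acetate buffer pH 5.5 with DTT. 1.5 nM enzyme and compound were pre-mixed 15 min, then 2 uM Z-FR-AMC substrate added; reaction progress from fluorescence change between first and third reads (60 s).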
Numbers without * were called inactive; ? = inconclusive. In the library only some 2.5% were active in any assay of this set; here they are far more common. Calls come from the whole dose curve; as a rule, active = well fitted curve in the direction sought with a large enough effect; inconclusive = small, poorly fitted or top-dose-only effect, or another doubt; inactive = no such curve, though single readings can be large; an effect the other way counts as inactive or inconclusive. Potency is the fitted concentration of half-maximal effect.

SMILES | Cruzain inh Det | Cruzain inh noDet
CSc1ccc(C(=S)N2CCN(C(c3ccccc3)c3ccccc3)CC2)cc1 | -2% | 4µM*
Cc1cccc(Nc2nnc(SCC(=O)Nc3cccc(S(=O)(=O)N4CCCCC4)c3)s2)c1 | -3% | 13µM*
O=C(/C=C/c1ccccc1)NC(=S)NNC(=O)Cc1cccs1 | 6% | ?
CC1=CC(C)(C)Nc2ccc(OC(=O)CN3C(=O)c4ccccc4C3=O)cc21 | -6% | 4%
N[C@@H](Cc1c[nH]c2ccc([N+](=O)[O-])cc12)C(=O)O | 2% | -10%
Cc1nn(-c2ccccc2)c(C)c1/C=N/NC(=O)CSc1nc2ccccc2c(=O)n1-c1ccc(Br)cc1 | 2% | 16µM*
O=C(N/N=C\c1cn(-c2ccccc2)nc1-c1ccccc1)c1ccc(Br)o1 | 2% | 25µM*
COc1ccc(N2CCN(Cc3nc4c(c(=O)[nH]c(=O)n4C)n3CC(C)C)CC2)cc1 | -1% | 10%
COc1cccc(NS(=O)(=O)c2ccc3[nH]c4c(c3c2)CCCCCC4)c1 | -10% | -29%
Cc1nn(C(C)(C)C)c(OC(=O)c2ccc3c(c2)OCO3)c1S(=O)(=O)c1ccccc1 | -6% | 7%
CCOC(=O)N/N=C/c1ccc(N2CCOCC2)s1 | -7% | -18%
CCOC(=O)c1ccccc1NC(=O)c1cn(CC(C)C)c(=O)c2cc(OC)c(OC)cc12 | -1% | -5%
CC(C)N(Cc1ccccc1)S(=O)(=O)c1ccc(N2CCCCS2(=O)=O)cc1 | -3% | 16%
CSCCC(NC(=O)c1ccc(Cl)cc1)C(=O)OCC(=O)Nc1cc(Cl)ccc1C#N (stereo unspecified) | 25µM* | -29%
CCCCCCCCCCCCCCC(F)C(=O)O (stereo unspecified) | -6% | 9%
CC(=O)NC(NC(=S)Nc1ccc(N=Nc2ccccc2C)cc1C)C(Cl)(Cl)Cl (stereo unspecified) | -3% | 7.9µM*
Cc1ccc2c(=O)cc(C(=O)Nc3c(C(=O)c4ccccc4)oc4ccccc34)oc2c1 | -3% | -2%
Cc1ccc2c(=O)cc(C(=O)Nc3ccc(S(=O)(=O)Nc4onc(C)c4C)cc3)oc2c1C | -4% | ?
CCc1ccc2[nH]c(=O)c(CN(Cc3ccc(OC)cc3)Cc3nnnn3CCOC)cc2c1 | -4% | ?
COc1ccc(-c2csc(NC(=O)c3ccc(S(=O)(=O)N4CCc5ccccc5C4)cc3)n2)c(OC)c1 | -2% | 4µM*
COc1ccc(C2=C(CN(C)C)C(c3ccccc3)c3ccccc3O2)cc1 (stereo unspecified) | 0% | 6%
COc1ccccc1C(CC(=O)Nc1ccc(Cl)cc1)c1ccc(OC(C)C)cc1 (stereo unspecified) | 2% | 3.2µM*
Cc1ccc(C)c(NC(=O)c2nc(S(C)(=O)=O)ncc2N(Cc2ccc(C(C)(C)C)cc2)Cc2ccco2)c1 | -3% | 7.9µM*
FC(F)(F)c1cccc(-c2ccc(-c3csnn3)o2)c1 | -7% | -2%
CCc1ccc(NCc2cc3cc4c(cc3n(CC(=O)Nc3ccc(Cl)cc3)c2=O)OCO4)cc1 | -1% | 16µM*
SMILES | Cruzain inh Det | Cruzain inh noDet
COc1ccc(C2C=C(C34CC5CC(CC(C5)C3)C4)NC(=S)N2)cc1 (stereo unspecified) | -3% | 25µM*
CCn1c(CCCNC(=O)c2cccs2)nc2ccccc21 | 3% | 5%
CCOc1ccc(S(=O)(=O)N(CC(=O)Nc2ccc3c(c2)OCO3)c2ccc(C)cc2)cc1 | -8% | 1%
O=C(Oc1ccc2ccccc2c1)c1cncc(Br)c1 | 3% | ?
O=C(Nc1cccc(C(F)(F)F)c1)c1ccc(F)c(S(=O)(=O)N2CCc3ccccc3C2)c1 | 0% | ?
CCCCc1cc(=O)oc2c(CN3CCCC3)c(O)c(Cl)cc12 | 28µM* | ?
COc1ccccc1Cn1c(=O)c2ccccc2n2c(Sc3ncnc4sccc34)nnc12 | -1% | 16µM*
CC(=O)NCCNc1nc(-c2ccccc2C)nc2ccccc12 | -1% | 2%
CS(=O)(=O)c1ncc(N(Cc2ccco2)Cc2cccs2)c(C(=O)Nc2ccccc2F)n1 | -4% | -14%
COC(C)(C)CCCC(C)C/C=C/C(C)=C/C(=O)O (stereo unspecified) | -4% | 3%
COc1ccc(C(=O)Nc2nnc(S(=O)(=O)N3CCN(c4ccc(C)cc4)CC3)s2)cc1 | 0% | -2%
COc1ccc(CNc2nc(-c3cccc(NS(C)(=O)=O)c3)nc3ccccc23)c(OC)c1 | 2% | -6%
Cc1cc(C)cc(NC(=O)Cn2nnc(-c3ccccc3F)n2)c1 | -1% | -16%
O=C(Nc1cccc(Cl)c1Cl)C1CC(=O)N(c2ccc(Br)cc2)C1 (stereo unspecified) | -1% | 25µM*
O=C(Nc1ccc2c(c1)OCO2)Nc1ccc(Cl)cc1Cl | 6% | 25µM*
Cc1cc(F)ccc1S(=O)(=O)Nc1ccccc1C(=O)Nc1ccccc1-c1nc2ccccc2[nH]1 | -1% | -28%
Cc1cc(Cl)ccc1NC(=O)CN1C(=O)COc2ccc(S(=O)(=O)Nc3ccccc3)cc21 | -8% | -5%
CC(C)[C@H](NC(=O)OCc1ccccc1)C(=O)OCC(=O)Nc1c(F)cccc1F | 14µM* | ?
CC1=NC(Nc2nc(C)c3ccccc3n2)=NC(C)(C)C1 | 20µM* | 16µM*
O=C(NCc1ccc2c(c1)OCO2)C1CCN(S(=O)(=O)N2CCCCC2)CC1 | -3% | -1%
O=C(N/N=C/c1ccc(-c2cccc(C(F)(F)F)c2)o1)c1ccccc1Br | -9% | 18%
CC(/C=N/NC(=O)c1cc(-c2ccccc2)nc2ccccc12)=C\c1ccco1 | -9% | ?
c1ccc(-c2noc(-c3ccccc3-c3ccccc3)n2)cc1 | -4% | -9%
COc1ccc(C2NC(=O)N(C)C3=C2C(=O)N(c2ccccc2)C3)cc1 (stereo unspecified) | -6% | 0%
CCOC(=O)c1sc(NC(=O)CSc2nc3c(c(=O)n2-c2ccc(C)cc2)SCC3)c(C(=O)OCC)c1C | -8% | 6.3µM*
SMILES | Cruzain inh Det | Cruzain inh noDet
Cc1cccc(N2CCN(C(=O)Cn3cnc4sc(C)c(S(=O)(=O)N5CCN(c6ncccn6)CC5)c4c3=O)CC2C)c1 (stereo unspecified) | -7% | ?
CCOc1ccc(-c2nc(SCC(=O)c3ccccc3)n[nH]2)cc1 | -5% | ?
CN1CCN(C(=O)c2ccc3c(c2)N(Cc2c(F)cccc2Cl)C(=O)c2ccccc2S3)CC1 | 6% | -7%
Cc1cccc(S(=O)(=O)Nc2nc3ccccc3nc2Nc2ccc3c(c2)OCO3)c1 | -6% | 16µM*
CNC(=O)c1[nH]cnc1C(=O)Nc1ccc(C)cc1 | -2% | -12%
Cc1ccc(N2C(=O)CS(=O)(=O)C23C(=O)N(Cc2ccccc2C)c2ccccc23)cc1Cl (stereo unspecified) | -5% | 2µM*
Cc1c([N+](=O)[O-])cc(C(=O)Oc2ccc(Br)cc2C(=S)N2CCCCC2)cc1[N+](=O)[O-] | -2% | 25µM*
CCN(CCCNC(=O)c1cc2cc3ccc(OC)cc3nc2s1)c1ccccc1 | 20µM* | 32µM*
O=C(Nc1cc(Sc2ccccn2)cc([N+](=O)[O-])c1)c1ccc(Cl)cc1 | 4% | 13µM*
Cc1cccn2c(=O)c(/C=C(\C#N)c3nc4ccccc4n3C)c(Oc3ccc(Cl)cc3)nc12 | -1% | -7%
C/C(CC(=O)Nc1ccc(C)c(Cl)c1)=N\NC(=O)Cc1ccccc1 | -3% | 11%
COc1cc(OC)cc(C(=O)Nc2cc(-c3nc4cc(Cl)ccc4o3)ccc2Cl)c1 | 2% | 2%
Clc1cccc(N2CCN(c3nc4ccccc4n4nnnc34)CC2)c1 | -3% | 20µM*
CCc1ccccc1NS(=O)(=O)c1ccc(-c2coc(C)n2)cc1 | -3% | -6%
COc1cccc2cc(-c3nnc(Nc4ccccc4C)s3)c(=O)oc12 | 3% | 6%
